This is an account of results in PubChem BioAssay AID588342 (National Center for Advancing Translational Sciences (NCATS), 2011).

The whole screen tested about 360,000 compounds, of which about 25,000 (6.9%) were called active. About 9% were inconclusive and are not listed. Calls follow the shape of the dose curve; as a rule, active = well fitted inhibition curve with a large enough effect; inconclusive = small, poorly fitted or top-dose-only effect; inactive = flat fitted curve, though single readings scatter. The entries come from a sample that favours actives as a whole. Where a call stands in place of a potency, no number is given.
Potency is read from the fitted curve at half-maximal effect.

The target in the test is Luciferin 4-monooxygenase (Photinus pyralis) (UniProt P08659). The test can be described thus: qHTS profiling assay for firefly luciferase inhibitor/activator using purifed enzyme and Km concentrations of substrates (counterscreen for miR-21 project). Also: nearly all actives have a fitted effect of over 55% in size. The settings on record: purified FLuc, luminescence inhibition; series mostly up to 57.5 µM. In outline: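 Purified P. pyralis luciferase (10nM final) with 10uM D-luciferin and 10uM ATP (Km levels) in 50mM Tris acetate pH 7.5, 10mM Mg acetate, 0.01% Tween-20, 0.05% BSA; qHTS 6-point titration, ~60 µM downward; luminescence read.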
Luciferin 4-monooxygenase (Photinus pyralis), sequence (P08659 whole entry, looked up): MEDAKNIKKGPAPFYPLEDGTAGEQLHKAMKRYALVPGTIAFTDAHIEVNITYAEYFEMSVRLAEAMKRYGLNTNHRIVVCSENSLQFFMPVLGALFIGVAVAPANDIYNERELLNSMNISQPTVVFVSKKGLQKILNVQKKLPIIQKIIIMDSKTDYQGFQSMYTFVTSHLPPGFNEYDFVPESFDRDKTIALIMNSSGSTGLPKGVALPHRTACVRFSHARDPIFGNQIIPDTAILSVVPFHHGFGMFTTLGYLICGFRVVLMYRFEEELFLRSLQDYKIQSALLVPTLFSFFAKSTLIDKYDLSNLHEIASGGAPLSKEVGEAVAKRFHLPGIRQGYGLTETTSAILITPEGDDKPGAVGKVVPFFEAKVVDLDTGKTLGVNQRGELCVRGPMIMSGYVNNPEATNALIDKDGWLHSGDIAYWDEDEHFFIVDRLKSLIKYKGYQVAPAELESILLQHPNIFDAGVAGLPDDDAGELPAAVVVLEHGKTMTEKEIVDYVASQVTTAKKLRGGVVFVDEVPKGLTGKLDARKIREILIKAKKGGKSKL
For orientation: Quantitative high-throughput screening tests each substance at several concentrations.
As for `Cc1nn(CC(=O)Nc2ccc3c(c2)OCO3)c(C)c1[N+](=O)[O-]`, the Potency result is “inactive”. Consider `CCn1c(=O)n(CC)c2cc(N3CCCC3)c(NC(=O)c3ccccc3Br)cc21`, for which the Potency result is “inactive”. For the molecule `COc1ccc(/C=C(\NC(=O)c2ccc(OC)c(OC)c2)C(=O)NCCc2c[nH]c3ccccc23)cc1`, the Potency entry was “inactive”.

Take `COc1ccc(N2CCN(C3=NS(=O)(=O)C(c4cccc(Br)c4)=C3C)CC2)cc1`: the Potency result was “inactive”. Consider `COc1ccc(S(=O)(=O)N2CCOC23CCN(S(=O)(=O)c2ccc([N+](=O)[O-])cc2)CC3)cc1`, for which the Potency result is “inactive”. Under `COc1cccc(NC(=O)Nc2nnc(N3CCCCC3C)s2)c1` (stereo unspecified) stands 13.5 µM (active); under `COc1c(Cl)cc(Cl)cc1C(=O)Nc1cccc2cccnc12`, “inactive”.

Turning to `CSc1ccccc1NC(=O)c1cc(Cl)sc1Cl`, the Potency result was “inactive”. Turning to `Cc1ccc(/C=C/C(=O)OCC(=O)NCc2ccc(Cl)cc2)o1`, the Potency entry is “inactive”. The figure for `Cc1ccc(-n2c(C)cc(/C=N\NC(=O)CC(=O)NC(C)C)c2C)cc1` is 13.5 µM (active); for `CN(CC(=O)NCc1ccc2c(c1)OCO2)CC(=O)Nc1ccc(F)c(F)c1F` it is “inactive”.

As for `CC(=O)Nc1ccc(S(=O)(=O)NC(C)C(=O)OCCOc2ccc(F)cc2)cc1` (stereo unspecified), the Potency result was “inactive”.

In the case of `CC1CC(C)CN(CCCNC(=O)c2csc3c2CCCCC3)C1` (stereo unspecified), the Potency entry was “inactive”.

Take `Cc1ccn2c(Nc3ccc4c(c3)OCCO4)c(-c3ccc(C)s3)nc2c1`: the Potency is 8.49 µM (active). The entry for `O=C(NCC(=O)N(c1ccccc1)C(C(=O)NCC1CCCO1)c1ccccc1)c1cccs1` (stereo unspecified) is “inactive”; for `O=C(Nc1c(Cl)cccc1Cl)C1CCC1` it is “inactive”; for `CCC(=O)c1cc2c(cc1NC(=O)c1cccs1)OCCO2` it is “inactive”. In the case of `CCOC(=O)c1ccc(NC2Nc3cc(C)nn3S2)cc1` (stereo unspecified), the Potency entry was “inactive”.

With `O=C(CSc1ccc(-c2ccco2)nn1)Nc1cccc(F)c1`, the Potency was 12 µM (active). The entry for `CC(=O)NC(CC(=O)Nc1cccc(S(=O)(=O)N2CCCC2)c1)c1ccccc1` (stereo unspecified) is “inactive”; for `CCc1nn(CC(=O)N2CCN(c3cccc(C(F)(F)F)c3)CC2)c(=O)c2cc3occc3n12` it is “inactive”. As to `CC(=O)Nc1ccc(NC(=O)c2cc3sccc3n2Cc2ccc(F)cc2)cc1`, the Potency entry is “inactive”.

With `O=C1C=C(c2cccc(Cl)c2O)C[C@@H](c2ccc(F)cc2)C1`, the Potency result is “inactive”. With `Cc1ccc(S(=O)(=O)c2nc(-c3ccco3)oc2SCC(=O)Nc2ccc(F)cc2)cc1`, the Potency result was “inactive”. As to `COc1ccc(C(=O)Nc2ccc(-n3nncc3-c3ccccc3)cc2)cc1OC`, the Potency result is “inactive”. Take `CCN(CC)CCNC(=O)c1ccc(NS(=O)(=O)c2ccc3c(c2)OCCO3)cc1`: the Potency entry is “inactive”. The figure for `COc1cccc(C(=O)c2cc3ccc(O)cc3oc2=O)c1` is 12 µM (active). With `COCCCNC(=O)c1ccc(NC(=O)c2nsc3ccccc23)cc1`, the Potency was 16.9 µM (active). In the case of `Cc1ccc(NC(=O)CSc2nc3c([nH]c4ccccc43)c(=O)n2-c2ccccc2)cc1Cl`, the Potency result was “inactive”. With `COc1cccc(CNC(=O)CCCC(=O)Nc2cccc([N+](=O)[O-])c2)c1`, the Potency result is “inactive”. For the molecule `COc1cccc(C2Nc3cccc4cccc(c34)N2)c1`, the Potency is 26.9 µM (active). For `O=c1c(Cl)c(NC2CC2)cnn1-c1ccccc1`, the Potency result is “inactive”. With `COc1ccc(NC(=O)CCN2CCN(CCO)CC2)cc1`, the Potency entry was “inactive”. The entry for `CC(OC(=O)c1ccccc1N1C(=O)C2C3CCC(C3)C2C1=O)C(=O)c1ccccc1` (stereo unspecified) is “inactive”; for `Cc1nnc(SCC(=O)N2CCN(c3ccccc3)CC2)n1-c1ccccc1` it is “inactive”. The figure for `FC(F)(F)Oc1ccc(-c2cn3cccnc3n2)cc1` is 6.01 µM (active).

Regarding `Cc1ccc(CNC(=O)Cn2c(=O)ccc3cc(S(=O)(=O)N4CCCC4)ccc32)cc1`, the Potency entry was “inactive”. Under `O=S(=O)(Nc1ccc(-n2cnnn2)cc1)c1ccc(Cl)cc1` stands “inactive”; under `CCOC(=O)c1cc(NC(=O)c2ccc(F)cc2)c(=O)n2c1oc1ccccc12`, “inactive”; under `COc1ccc(S(=O)(=O)n2nc(C)c(S(=O)(=O)N3CCCCCC3)c2C)cc1`, “inactive”. Take `O=C(CC(c1cccs1)N1Cc2ccccc2C1=O)Nc1ccc(F)cc1F` (stereo unspecified): the Potency entry was “inactive”. As to `COc1ccccc1C1CCN(C(=S)Nc2ccc(Br)cc2)CC1`, the Potency entry was “inactive”.

Consider `CCC(C(=O)Nc1ccc2c(c1)OCCO2)c1ccccc1` (stereo unspecified), for which the Potency entry was “inactive”. With `Cc1ccc(C)c(OCc2cc(C(=O)N3CCN(c4cnccn4)CC3)no2)c1`, the Potency entry was “inactive”. Take `COc1ccc(S(=O)(=O)NCc2cccn2Cc2cccc(C)c2)cc1Cl`: the Potency entry was “inactive”.

Regarding `COc1ccc(Cl)cc1C(=O)NNC(=S)NC1CCCC1`, the Potency entry is “inactive”. Turning to `O=c1[nH]c(N2CCOCC2)nc2ccccc12`, the Potency entry was “inactive”.

`Cc1ccc(C(=O)Cn2cc([N+](=O)[O-])nc2C)cc1`: the Potency result is “inactive”. The entry for `COc1cccc(OC)c1C(=O)Nc1ccc(Cc2ccncc2)cc1` is “inactive”. On to `O=C(CCCOc1ccccc1)Nc1cccc(C(=O)O)c1`, for which the Potency was 15.1 µM (active).

With `Cc1cccnc1CCNC(=O)C1CCC(=O)N(Cc2cccc(F)c2)C1` (stereo unspecified), the Potency result is “inactive”. In the case of `COc1ccc(NC(=O)c2cc3cc(C)ccc3n2C)cc1`, the Potency result was “inactive”.

Turning to `O=C(c1ccc(C(F)(F)F)cc1)N1CCC(c2nc(-c3ccc(S(=O)(=O)N4CCCC4)cc3)no2)CC1`, the Potency entry is “inactive”. Consider `CCc1cc(C(N)=O)c(NC(=O)c2ccc(OC)cc2)s1`, for which the Potency is 6.01 µM (active).

On to `O=C(NCc1ccccn1)C1CCN(S(=O)(=O)c2ccc(Br)cc2)CC1`, for which the Potency result is “inactive”. `CCCCOc1ccc(Cn2c(=O)oc3ccc(C)cc32)cc1OC`: the Potency entry is “inactive”. Take `CC(C)C(=O)NCc1cc(-c2ccc(Cl)cc2)no1`: the Potency result was “inactive”.

For the molecule `CC(C)Cc1nc(Nc2ccc(S(=O)(=O)N3CCCC3)cc2)c2nnn(Cc3ccccc3)c2n1`, the Potency result was “inactive”. Consider `COc1ccc2nc(NC(=O)NC3CCCCC3)sc2c1`, for which the Potency is 9.53 µM (active). As to `Cc1cccc(NC(=O)c2cccnc2Cl)n1`, the Potency entry was “inactive”. The figure for `CCOC(=O)C1CCN(c2csc3ccc(C)cc3c2=O)CC1` is 7.57 µM (active); for `COc1ccc(NS(=O)(=O)c2ccc(NC(=O)c3ccc(N(C)S(C)(=O)=O)cc3)cc2)cc1` it is “inactive”; for `CCC(C)C(N=C1NS(=O)(=O)c2ccccc21)C(=O)N1CCC(C)CC1` (stereo unspecified) it is “inactive”.

As to `CC(C)(Oc1ccc(Cl)cc1)C(=O)OCC(=O)NCCc1ccc(S(N)(=O)=O)cc1`, the Potency entry is “inactive”. For `COc1cc(OC)cc(C(=O)NCC(=O)OCc2csc(-c3ccccc3)n2)c1`, the Potency result was “inactive”. The figure for `Cc1ccc2nc(/C(C#N)=C/c3ccccc3F)[nH]c2c1` is 8.49 µM (active).
